In all, about 5,500 compounds went through this assay and about 2,000 (36%) were called active. Roughly 18% stayed inconclusive and do not appear here. Rule as the data show it: active = normalized growth mostly below about 0.91 (no sharp cut-off); inconclusive = no clear call, values can overlap the other calls; inactive = mostly above about 0.92. The list shows a part of the results.
Assay: chemical genetic growth profiling, strain panel (AID 1159580);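 also: tested at 20 µM; growth read once vehicle control cultures reached saturation at 30 °C; 1 = growth at the plate median or of vehicle wells; lower values mean less growth of the strain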
Conditions: growth OD

Measured: normalized growth

COc1nc(NC(C)C)nc(NC(C)C)n1
inactive: S. cerevisiae deletion strains, locus YJR075W, strain HOC1, hits give low values 1 | S. cerevisiae deletion strains, locus YKL009W, strain mrt4, hits give low values 1.02 | S. cerevisiae deletion strains, locus YKL068W, hits give low values 1.01 | S. cerevisiae deletion strains, locus YKL085W, strain MDH1 (second series), hits give low values 1.01 | S. cerevisiae deletion strains, locus YKL085W, strain MDH1, hits give low values 1.01 | S. cerevisiae deletion strains, locus YKL160W, strain elf1, hits give low values 1.02 | S. cerevisiae deletion strains, locus YKL190W, strain CNB1, hits give low values 1.02 | S. cerevisiae deletion strains, locus YKR001C, strain vps1, hits give low values 1.02 | S. cerevisiae deletion strains, locus YKR026C, strain gcn3, hits give low values 1.02 | S. cerevisiae deletion strains, locus YKR091W, strain srl3, hits give low values 1.02 | S. cerevisiae deletion strains, locus YLL001W, strain dnm1, hits give low values 1.02 | S. cerevisiae deletion strains, locus YLL026W, hits give low values 1.02 | S. cerevisiae deletion strains, locus YLL041C, strain sdh2, hits give low values 1.02 | S. cerevisiae deletion strains, locus YLR027C, strain aat2, hits give low values 1.03 | S. cerevisiae deletion strains, locus YLR039C, strain RIC1, hits give low values 1.02 | S. cerevisiae deletion strains, locus YLR058C, strain SHM2, hits give low values 1 | S. cerevisiae deletion strains, locus YLR102C, strain apc9, hits give low values 1.02 | S. cerevisiae deletion strains, locus YLR113W, strain HOG1, hits give low values 0.986 | S. cerevisiae deletion strains, locus YLR221C, strain rsa3, hits give low values 1.04 | S. cerevisiae deletion strains, locus YLR258W, strain gsy2, hits give low values 1.01 | S. cerevisiae deletion strains, locus YLR262C, strain YPT6 (second series), hits give low values 1.02 | S. cerevisiae deletion strains, locus YLR262C, strain YPT6, hits give low values 1.02 | S. cerevisiae deletion strains, locus YLR268W, strain sec22, hits give low values 1.01 | S. cerevisiae deletion strains, locus YLR320W, strain mms22, hits give low values 1.04 | S. cerevisiae deletion strains, locus YLR330W, strain CHS5, hits give low values 1.01 | S. cerevisiae deletion strains, locus YLR342W, strain FKS1 (second series), hits give low values 1.03 | S. cerevisiae deletion strains, locus YLR342W, strain FKS1, hits give low values 1.01 | S. cerevisiae deletion strains, locus YLR357W, strain rsc2, hits give low values 1.03 | S. cerevisiae deletion strains, locus YLR370C, strain arc18, hits give low values 1.04 | S. cerevisiae deletion strains, locus YLR371W, strain rom2, hits give low values 1.02 | S. cerevisiae deletion strains, locus YLR384C, strain iki3, hits give low values 1.03 | S. cerevisiae deletion strains, locus YLR418C, strain cdc73, hits give low values 1.01 | S. cerevisiae deletion strains, locus YML016C, strain PPZ1, hits give low values 1.01 | S. cerevisiae deletion strains, locus YML032C, strain rad52, hits give low values 1.02 | S. cerevisiae deletion strains, locus YML120C, strain ndi1, hits give low values 1.02 | S. cerevisiae deletion strains, locus YML124C, strain tub3, hits give low values 1.02 | S. cerevisiae deletion strains, locus YMR058W, strain fet3, hits give low values 1.03 | S. cerevisiae deletion strains, locus YMR078C, strain ctf18, hits give low values 1.03 | S. cerevisiae deletion strains, locus YMR125W, strain sto1, hits give low values 1.03 | S. cerevisiae deletion strains, locus YMR129W, hits give low values 1.01 | S. cerevisiae deletion strains, locus YMR205C, strain PFK2, hits give low values 1.01 | S. cerevisiae deletion strains, locus YMR223W, strain ubp8, hits give low values 1.02 | S. cerevisiae deletion strains, locus YMR231W, strain pep5, hits give low values 1.02 | S. cerevisiae deletion strains, locus YMR263W, strain SAP30, hits give low values 1.02 | S. cerevisiae deletion strains, locus YMR307W, strain GAS1, hits give low values 1.04 | S. cerevisiae deletion strains, locus YNL067W, strain RPL9B, hits give low values 1.01 | S. cerevisiae deletion strains, locus YNL071W, strain lat1, hits give low values 1.01 | S. cerevisiae deletion strains, locus YNL128W, strain TEP1, hits give low values 1 | S. cerevisiae deletion strains, locus YNL153C, strain GIM3, hits give low values 1.01 | S. cerevisiae deletion strains, locus YNL183C, strain NPR1, hits give low values 0.999 | S. cerevisiae deletion strains, locus YNL209W, strain ssb2, hits give low values 1.02 | S. cerevisiae deletion strains, locus YNL233W, strain BNI4, hits give low values 1.01 | S. cerevisiae deletion strains, locus YNL248C, strain rpa49, hits give low values 1.04 | S. cerevisiae deletion strains, locus YNL250W, strain rad50, hits give low values 1.01 | S. cerevisiae deletion strains, locus YNL271C, strain bni1, hits give low values 1.01 | S. cerevisiae deletion strains, locus YNL298W, strain CLA4, hits give low values 1.03 | S. cerevisiae deletion strains, locus YNL307C, strain MCK1, hits give low values 1.03 | S. cerevisiae deletion strains, locus YNL322C, strain KRE1 (second series), hits give low values 1.02 | S. cerevisiae deletion strains, locus YNL322C, strain KRE1, hits give low values 1 | S. cerevisiae deletion strains, locus YNR049C, strain mso1, hits give low values 1.05 | S. cerevisiae deletion strains, locus YNR052C, strain pop2, hits give low values 1.03 | S. cerevisiae deletion strains, locus YOL006C, strain TOP1, hits give low values 1.03 | S. cerevisiae deletion strains, locus YOL012C, strain htz1 1.23 | S. cerevisiae deletion strains, locus YOL147C, strain pex11, hits give low values 1.02 | S. cerevisiae deletion strains, locus YOR001W, strain rrp6, hits give low values 1.02 | S. cerevisiae deletion strains, locus YOR061W, strain CKA2, hits give low values 1 | S. cerevisiae deletion strains, locus YOR069W, strain VPS5, hits give low values 1.01 | S. cerevisiae deletion strains, locus YOR070C, strain gyp1, hits give low values 1.03 | S. cerevisiae deletion strains, locus YOR080W, strain dia2, hits give low values 1.03 | S. cerevisiae deletion strains, locus YOR083W, strain WHI5, hits give low values 1.01 | S. cerevisiae deletion strains, locus YOR106W, strain vam3, hits give low values 1.02 | S. cerevisiae deletion strains, locus YOR136W, strain idh2, hits give low values 1.02 | S. cerevisiae deletion strains, locus YOR144C, strain elg1, hits give low values 1.03 | S. cerevisiae deletion strains, locus YOR184W, strain ser1, hits give low values 1.03 | S. cerevisiae deletion strains, locus YOR231W, strain MKK1, hits give low values 1.05 | S. cerevisiae deletion strains, locus YOR265W, strain rbl2, hits give low values 1.01 | S. cerevisiae deletion strains, locus YOR270C, strain vph1, hits give low values 1.06 | S. cerevisiae deletion strains, locus YOR290C, strain snf2, hits give low values 0.997 | S. cerevisiae deletion strains, locus YOR316C, strain cot1, hits give low values 1.02 | S. cerevisiae deletion strains, locus YPL051W, strain arl3, hits give low values 1.01 | S. cerevisiae deletion strains, locus YPL055C, strain LGE1, hits give low values 1.02 | S. cerevisiae deletion strains, locus YPL078C, strain atp4, hits give low values 1.01 | S. cerevisiae deletion strains, locus YPL106C, strain sse1, hits give low values 1.01 | S. cerevisiae deletion strains, locus YPL240C, strain hsp82, hits give low values 1.01 | S. cerevisiae deletion strains, locus YPL241C, strain CIN2, hits give low values 1.02 | S. cerevisiae deletion strains, locus YPL256C, strain CLN2, hits give low values 1.08 | S. cerevisiae deletion strains, locus YPR119W, strain clb2, hits give low values 1.01 | S. cerevisiae deletion strains, locus YPR141C, strain kar3, hits give low values 1.03 | S. cerevisiae deletion strains, locus YPR163C, strain tif3, hits give low values 1.02 | S. cerevisiae deletion strains, locus YPR167C, strain met16, hits give low values 1.02 | S. cerevisiae deletion strains, strain wtn01, hits give low values 1.01 | S. cerevisiae strains, strain wild type, hits give low values 1
